# Screen size: about 39,000 compounds; about 500 (1.3%) were called active. Many of the other results were omitted from the sample, so actives are more common in it than they were.
# Test system: S. aureus RN4220
# Assay: growth inhibition call (relative growth <= 0.2)
# Conditions: 50 µM
row,Structure (SMILES),growth inhibition call
1,CC(C)NC(=O)Nc1ccc2c(c1)C(=O)N([C@@H](C)CO)C[C@@H](C)[C@H](CN(C)C(=O)Nc1ccc3c(c1)OCO3)O2,inactive
2,C[C@H](CO)N1C[C@H](C)[C@H](CN(C)C(=O)Nc2ccc(C(F)(F)F)cc2)Oc2ccc(NC(=O)Cn3cnnn3)cc2CC1=O,inactive
3,COc1ccc(S(=O)(=O)Nc2ccc3c(c2)C(=O)N([C@H](C)CO)C[C@@H](C)[C@H](CN(C)Cc2ccc(Cl)c(Cl)c2)OCCCC[C@H](C)O3)cc1,inactive
4,COc1ccc(NC(=O)Nc2ccc3c(c2)C(=O)N([C@H](C)CO)C[C@@H](C)[C@H](CN(C)CC2CC2)OCCCC[C@@H](C)O3)cc1,inactive
5,Cc1noc(C)c1NC(=O)Nc1ccc2c(c1)C(=O)N([C@H](C)CO)C[C@@H](C)[C@@H](CN(C)C(=O)C1CCCCC1)OCCCC[C@@H](C)O2,inactive
6,COc1ccc(NC(=O)Nc2ccc3c(c2)C(=O)N([C@H](C)CO)C[C@@H](C)[C@@H](CN(C)Cc2ccc(C(=O)Nc4ccccc4N)cc2)O3)cc1,inactive
7,COc1cc(N2CCC(N)CC2)ccc1Nc1ncc(Cl)c(-c2c[nH]c3ccccc23)n1,active
8,Cn1nnnc1SCC1=C(C(=O)[O-])N2C(=O)C(NC(=O)C(O)c3ccccc3)C2SC1.[Na+] (configuration not stated),active
9,C[C@@H]1CN([C@H](C)CO)C(=O)c2cc(-c3ccncc3)cnc2O[C@H]1CN(C)C(=O)Nc1ccc2c(c1)OCO2,inactive
10,Cc1noc(C)c1NC(=O)Nc1ccc2c(c1)C(=O)N([C@H](C)CO)C[C@@H](C)[C@H](CN(C)C(=O)Nc1ccc(C(F)(F)F)cc1)O2,inactive
11,OCc1ncc[nH]1,inactive
12,C[C@H]1COc2c(C3(N)CC3)c(F)cc3c(=O)c(C(=O)O)cn1c23,active
13,Cn1cnc(CCNC(=O)C[C@H]2CC[C@H]3[C@@H](COC[C@H](O)CN3C(=O)Nc3ccc(C(F)(F)F)cc3)O2)c1,inactive
14,Nc1ccc(-n2cc(CCC(=O)NO)nn2)cc1,inactive
15,O=C(C[C@@H]1CC[C@@H]2[C@H](COC[C@H](O)CN2C(=O)Nc2cc(Cl)cc(Cl)c2)O1)N1CCOCC1,active
16,COc1cccc(S(=O)(=O)N2C[C@@H](O)COC[C@@H]3O[C@@H](CC(=O)N4CCN(c5ccccc5)CC4)CC[C@H]32)c1,inactive
17,C[C@@H]1CN([C@@H](C)CO)C(=O)c2cc(NC(=O)Nc3ccc(C(F)(F)F)cc3)ccc2O[C@@H](C)CCCCO[C@@H]1CN(C)S(=O)(=O)c1cn(C)cn1,inactive
18,CCC1OC(=O)C(C)C(OC2CC(C)(OC)C(O)C(C)O2)C(C)C(OC2OC(C)CC(N(C)C)C2O)C(C)(O)CC(C)C(=O)C(C)C(O)C1(C)O.CCCCCCCCCCCCCCCCCC(=O)O (configuration not stated),inactive
19,C[C@@H]1CCCCO[C@@H](CN(C)C(=O)C2CCCCC2)[C@@H](C)CN([C@H](C)CO)C(=O)c2cc(NC(=O)Nc3ccc(C(F)(F)F)cc3)ccc2O1,inactive
20,C[C@H](CO)N1C[C@H](C)[C@H](CN(C)S(C)(=O)=O)Oc2ccc(NC(=O)Cn3cnnn3)cc2C1=O,inactive
21,C[C@H]1CCCCO[C@@H](CN(C)C(=O)Nc2ccc3c(c2)OCO3)[C@@H](C)CN([C@@H](C)CO)C(=O)c2cc(NS(=O)(=O)c3ccccc3)ccc2O1,inactive

row,Structure (SMILES),growth inhibition call
1,CC[C@@H](C)NCCCCOc1ccc(Cl)cc1C(C)(C)C,active
2,COc1ccccc1CNC(=O)C[C@@H]1CC[C@H]2[C@@H](COC[C@H](O)CN2C(=O)Nc2ccc(F)cc2)O1,inactive
3,CNC[C@@H]1OCCCC[C@@H](C)Oc2ccc(NC(=O)Nc3ccc(C(F)(F)F)cc3)cc2C(=O)N([C@@H](C)CO)C[C@@H]1C,inactive
4,COC(=O)C[C@@H]1CC[C@H]2[C@@H](COC[C@@H](O)CN2S(=O)(=O)c2ccc(F)cc2)O1,inactive
5,O=C1OC(c2ccc(O)cc2)(c2ccc(O)cc2)c2ccccc21,inactive
6,CC(C)NC(=O)Nc1ccc2c(c1)C(=O)N([C@@H](C)CO)C[C@H](C)[C@@H](CN(C)Cc1ccccc1)OCCCC[C@H](C)O2,inactive
7,C[C@@H]1CN([C@H](C)CO)C(=O)Cc2cc(NS(=O)(=O)c3ccccc3)ccc2O[C@H]1CN(C)CC1CC1,inactive
8,COCC#Cc1ccc([C@H]2[C@H]3CN(C(=O)c4ccncc4)CC(=O)N3[C@H]2CO)cc1,inactive
9,O=C(NCc1ccc(Oc2ccccc2)cc1)c1nc(-c2cc(Br)c(O)c(Br)c2)no1,active
10,CC1COC2=C1C(=O)C(=O)c1c2ccc2c1CCCC2(C)C (configuration not stated),active
11,COCCNC(=O)C[C@@H]1C[C@H]2c3cc(NS(C)(=O)=O)ccc3O[C@H]2[C@@H](CO)O1,inactive
12,O=[N+]([O-])c1cncn1CCN1CCOCC1,inactive
13,C[C@@H]1CN([C@@H](C)CO)C(=O)Cc2cc(NC(=O)Cc3cn(C)c4ccccc34)ccc2O[C@H]1CN(C)Cc1ccc(Oc2ccccc2)cc1,inactive
14,O=C(N[C@H]1C=C[C@H](CC(=O)N2CCOCC2)O[C@@H]1CO)c1ccccn1,inactive
15,C[C@@H]1CCCCO[C@@H](CN(C)C(=O)NC2CCCCC2)[C@H](C)CN([C@H](C)CO)C(=O)c2cc(NS(=O)(=O)c3cccs3)ccc2O1,inactive
16,COc1ccc(S(=O)(=O)N(C)C[C@H]2OCCCC[C@@H](C)Oc3ccc(NC(=O)Nc4ccc(F)cc4)cc3C(=O)N([C@@H](C)CO)C[C@H]2C)cc1,inactive
17,CO[C@H](CN(C)C(=O)c1ccccc1F)[C@@H](C)CN([C@@H](C)CO)S(=O)(=O)c1ccc(Cl)cc1,inactive
18,C[C@H](CO)N1C[C@H](C)[C@H](CN(C)Cc2ccccc2)Oc2ccc(NC(=O)CCN3CCOCC3)cc2CC1=O,inactive
19,N#C[C@H](N)c1ccc(Cl)cc1,inactive
20,C[C@@H]1CN([C@@H](C)CO)C(=O)c2cccc(NC(=O)C3CC3)c2O[C@@H]1CN(C)C(=O)NC1CCCCC1,inactive
21,Cn1cnc(CCNC(=O)C[C@H]2CC[C@H]3[C@@H](COC[C@@H](O)CN3C(=O)Nc3ccc(C(F)(F)F)cc3)O2)c1,active

row,Structure (SMILES),growth inhibition call
1,COc1ccc(S(=O)(=O)Nc2cccc3c2O[C@@H](CN(C)C(=O)NC(C)C)[C@@H](C)CN([C@@H](C)CO)C3=O)cc1,inactive
2,COc1ccc([C@@H](NC(=O)C2CCN(CCOc3ccc(Cl)cc3Cl)CC2)c2ccco2)cc1,inactive
3,COC(=O)[C@H]1CCc2nc[nH]c2C1,inactive
4,COc1ccc(C=CC(=O)c2ccc(O)cc2O)cc1,inactive
5,O=C(CCCCC(=O)N/N=C/c1cc(I)cc(I)c1O)NO,active
6,O=C1O[C@H](c2ccccc2)[C@H](c2ccccc2)N2[C@H]1[C@@H](C(=O)O)[C@]1(C(=O)Nc3ccc(C#CC4=CCCCC4)cc31)[C@H]2c1ccccc1OCCO,active
7,NC1=CC(=O)c2ccccc2C1=O,inactive
8,C[C@@H]1CCCCO[C@@H](CN(C)C(=O)Nc2ccc(C(F)(F)F)cc2)[C@H](C)CN([C@@H](C)CO)C(=O)c2cc(NS(=O)(=O)c3cn(C)cn3)ccc2O1,active
9,CNC[C@@H]1Oc2ccc(NS(=O)(=O)c3cn(C)cn3)cc2C(=O)N([C@@H](C)CO)C[C@@H]1C,inactive
10,Cc1cc(OC(=O)c2c(C)cc(O)cc2O)cc(O)c1C(=O)O,inactive
11,CO/N=C(\C(=O)N[C@@H]1C(=O)N2C(C(=O)O)=C(CSc3nnnn3C)CS[C@H]12)c1csc(N)n1,inactive
12,C[C@H]1CN([C@@H](C)CO)C(=O)c2cc(NC(=O)C3CC3)ccc2O[C@H]1CN(C)C(=O)Nc1ccc2c(c1)OCO2,inactive
13,C[C@H]1CN([C@@H](C)CO)C(=O)CCCn2nncc2CO[C@@H]1CN(C)C(=O)Nc1cccc(C(F)(F)F)c1,inactive
14,O=C1OC(CN2CCOCC2)CN1N=Cc1ccc([N+](=O)[O-])o1 (configuration not stated),active
15,CC(=O)N1c2ccccc2C2=NNC(=S)N[C@]21O,inactive
16,C[C@H](CO)N1C[C@H](C)[C@H](CN(C)S(=O)(=O)c2ccc(Cl)cc2)Oc2c(NC(=O)Nc3cccc4ccccc34)cccc2C1=O,inactive
17,C[C@H]1CN([C@@H](C)CO)C(=O)c2cccc(NC(=O)Nc3ccc(C(F)(F)F)cc3)c2O[C@H]1CN(C)C(=O)Nc1ccc(F)cc1,inactive
18,O=C(NCC(F)(F)F)[C@H]1[C@H](CO)[C@H]2Cn3c(cccc3=O)[C@@H]1N2C(=O)C1CCC1,inactive
19,Cc1noc(C)c1S(=O)(=O)N(C)C[C@@H]1Oc2ccc(NC(=O)Cn3cnnn3)cc2CC(=O)N([C@H](C)CO)C[C@@H]1C,inactive
20,C[C@@H]1CCCCO[C@@H](CN(C)C(=O)Nc2ccc(F)cc2)[C@H](C)CN([C@@H](C)CO)C(=O)c2cc(NC(=O)CCC(F)(F)F)ccc2O1,inactive

# Source: the antibiotic and cytotoxicity screens of Wong et al. (2023)
